# Measured values as given in publication PMC5540273 (PLoS ONE, 2017).
# Legend:
# Details in all cases: concentration: 1 μM, replicates: in singlicate; n = 1
# FAK = system: T1, FAK
# T1 construct: gene PTK2
# FER = system: FER
# FES = system: FES
# FGFR1 = system: FGFR1
# FGFR2 = system: FGFR2
# FGFR3 = system: FGFR3
# FGFR4 = system: FGFR4
# FGR = system: FGR
# FLT1 = system: FLT1
# FLT3-autoinhibited = system: FLT3-autoinhibited
# FLT3 = system: FLT3
# FLT4 = system: FLT4
# FRK = system: FRK
# FYN = system: FYN
# GAK = system: GAK
# GCN2(Kin.Dom.2,S808G) = system: T2, GCN2(Kin.Dom.2,S808G)
# T2 construct: gene EIF2AK4
# GRK1 = system: GRK1
# GRK2 = system: T3, GRK2
# T3 construct: gene ADRBK1
# GRK3 = system: T4, GRK3
# T4 construct: gene ADRBK2
# GRK4 = system: GRK4
# 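Also: KINOMEscan kinase panel screen.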
Structure (SMILES),%Inh (FAK),%Inh (FER),%Inh (FES),%Inh (FGFR1),%Inh (FGFR2),%Inh (FGFR3),%Inh (FGFR4),%Inh (FGR),%Inh (FLT1),%Inh (FLT3-autoinhibited),%Inh (FLT3),%Inh (FLT4),%Inh (FRK),%Inh (FYN),%Inh (GAK),"%Inh (GCN2(Kin.Dom.2,S808G))",%Inh (GRK1),%Inh (GRK2),%Inh (GRK3),%Inh (GRK4)
CS(=O)(=O)c1ccc(-c2c(-c3ncn[nH]3)sc(N3CCOCC3)c2C#N)cc1,0%,14%,42%,32%,9%,5%,0%,40%,13%,2%,0%,0%,8%,0%,0%,11%,25%,26%,26%,0%
O=C(O)COc1ncnc2cc(-c3ccc4[nH]ncc4c3)sc12,5%,0%,7%,23%,1%,0%,0%,0%,0%,39%,2%,2%,100%,100%,4%,0%,3%,20%,23%,0%
O=C1NC(=O)C(N2CCc3ccccc32)=C1c1ccccc1Cl [SB-373598],0%,34%,15%,7%,15%,33%,9%,21%,6%,0%,2%,20%,20%,18%,0%,4%,19%,0%,0%,24%
COC(=O)c1c(-c2ccccc2)c2cc(C(=O)O)ccc2c(=O)n1Cc1ccccc1,0%,0%,0%,0%,3%,0%,0%,0%,7%,3%,0%,0%,48%,0%,0%,10%,0%,0%,3%,23%
O=c1cc(N2CCOCC2)nc2n(Cc3cccc(Cl)c3Cl)ccn12 [GSK2286295],0%,12%,12%,0%,0%,5%,12%,16%,26%,0%,0%,3%,0%,47%,6%,0%,5%,0%,0%,0%
Fc1cccc(COc2nnc(-c3ccc4c(c3)CCO4)o2)c1,0%,0%,14%,5%,0%,0%,0%,19%,0%,3%,4%,0%,0%,0%,2%,5%,0%,0%,23%,0%
O=C(Nc1ccccc1)Nc1cccc(Oc2ccc3nccn3n2)c1,0%,0%,0%,13%,9%,0%,0%,18%,96.8%,0%,4%,67%,0%,0%,0%,14%,0%,0%,0%,23%
Cc1cc(N2Cc3ccccc3C2)nc(Nc2ccc(S(=O)(=O)N3CCOCC3)cc2)n1.Cl [GSK1669917],0%,25%,9%,0%,11%,15%,1%,0%,9%,0%,0%,3%,11%,0%,0%,0%,0%,0%,0%,0%
